Laboratory results taken from PubChem BioAssay.
Activity calls are given as the source filed them. Unless noted, how the calls were made is not given here.

Experiments:
[1] = resazurin metabolic signal in HepG2 cells – cell-based, resazurin fluorescence, 24 h, PK04 Diversity Set, profiling panel (AID 1172); details: HepG2 viability, higher = more signal; further: test concentration not given here
[2] = budding yeast growth changes without added modifier – OD600, strain BY4716, 24 h, basal condition, primary screen (AID 1173); details: S. cerevisiae BY4716 growth, OD600, 24 h; higher = more signal, called active from +8 up or from −8 down
[3] = viability profiling in MM1S myeloma cells – cell-based, resazurin fluorescence, basal, 24 h, PK04 Diversity Set, profiling panel (AID 1174); details: higher = more signal, called active from +8 up or from −8 down;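 further: MM1S multiple myeloma cell line; test concentration not given here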
[4] = biological target: Dihydroorotate dehydrogenase (quinone), mitochondrial (Plasmodium falciparum (isolate 3D7)) (UniProt Q08210); test: inhibition of P. falciparum DHODH – biochemical, C-terminal His tag, absorbance 600 nm, primary screen (AID 1175); details: PfDHODH enzyme, DCIP absorbance 600 nm; higher = more signal, called active from +8 up or from −8 down;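 further: recombinant parasite enzyme with a five histidine tag at its C terminus; test concentration not given here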
Chain of Dihydroorotate dehydrogenase (quinone), mitochondrial (Plasmodium falciparum (isolate 3D7)) (Q08210 whole entry, looked up): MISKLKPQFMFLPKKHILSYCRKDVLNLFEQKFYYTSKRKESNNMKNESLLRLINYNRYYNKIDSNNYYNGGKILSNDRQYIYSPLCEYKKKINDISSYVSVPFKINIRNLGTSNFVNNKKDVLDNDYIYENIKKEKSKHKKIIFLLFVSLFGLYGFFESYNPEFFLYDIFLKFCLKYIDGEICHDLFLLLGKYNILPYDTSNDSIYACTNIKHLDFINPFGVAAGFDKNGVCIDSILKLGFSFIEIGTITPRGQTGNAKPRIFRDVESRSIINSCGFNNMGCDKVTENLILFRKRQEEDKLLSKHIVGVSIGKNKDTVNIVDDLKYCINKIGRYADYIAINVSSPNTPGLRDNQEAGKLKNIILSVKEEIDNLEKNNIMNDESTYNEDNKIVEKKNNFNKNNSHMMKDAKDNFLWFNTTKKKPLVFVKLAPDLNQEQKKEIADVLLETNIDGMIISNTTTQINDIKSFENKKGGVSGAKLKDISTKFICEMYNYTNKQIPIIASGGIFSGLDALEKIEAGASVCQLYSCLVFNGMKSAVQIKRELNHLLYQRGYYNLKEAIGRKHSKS

[5] = inhibition of PAO1 biofilm formation – strain PAO1, LB-PBS medium, absorbance 600 nm, primary screen (AID 1176); further: test concentration not given here; details: P. aeruginosa PAO1 growth/biofilm, A600, 12 h; higher = more signal
[6] = growth modulation of vineyard yeast isolate – strain RM11-1a, OD600, basal, 24 h, primary screen (AID 1177);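 further: cultures grown under basal conditions with no added stressor; test concentration not given here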; details: S. cerevisiae RM11-1a growth, OD600, 24 h; higher = more signal, called active from +8 up or from −8 down
[7] = growth of efflux-deficient E. coli DRC39 – strain DRC39, OD650, 24 h, E. coli filamentation inducers, primary screen (AID 1178);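 further: growth measured as culture turbidity by optical density at 650 nm; test concentration not given here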; details: E. coli DRC39 acrAB, higher = more signal, called active from +8 up or from −8 down
[8] = growth of efflux-deficient E. coli DRC39 – strain DRC39, OD650, 48 h, E. coli filamentation inducers, primary screen (AID 1179);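 further: screen aims at cell division blockers that make cells filament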; details: E. coli DRC39 delta-acrAB growth, higher = more signal, called active from +8 up or from −8 down
[9] = viability profiling in RPMI8226 myeloma cells – cell-based, resazurin fluorescence, basal, 24 h, PK04 Diversity Set, profiling panel (AID 1180); details: higher = more signal;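 further: RPMI8826 multiple myeloma cell line at 5000 cells per well; test concentration not given here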
[10] = biological target: E3 ubiquitin-protein ligase XIAP (Homo sapiens) (UniProt P98170); test: small molecules binding XIAP protein – biophysical, small-molecule microarray, fluorescence 635 nm, primary screen (AID 1181); details: higher = more signal;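 further: score merges 667 nm emission and signal to noise over triplicate slides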
Chain of E3 ubiquitin-protein ligase XIAP (Homo sapiens) (P98170 whole entry, looked up): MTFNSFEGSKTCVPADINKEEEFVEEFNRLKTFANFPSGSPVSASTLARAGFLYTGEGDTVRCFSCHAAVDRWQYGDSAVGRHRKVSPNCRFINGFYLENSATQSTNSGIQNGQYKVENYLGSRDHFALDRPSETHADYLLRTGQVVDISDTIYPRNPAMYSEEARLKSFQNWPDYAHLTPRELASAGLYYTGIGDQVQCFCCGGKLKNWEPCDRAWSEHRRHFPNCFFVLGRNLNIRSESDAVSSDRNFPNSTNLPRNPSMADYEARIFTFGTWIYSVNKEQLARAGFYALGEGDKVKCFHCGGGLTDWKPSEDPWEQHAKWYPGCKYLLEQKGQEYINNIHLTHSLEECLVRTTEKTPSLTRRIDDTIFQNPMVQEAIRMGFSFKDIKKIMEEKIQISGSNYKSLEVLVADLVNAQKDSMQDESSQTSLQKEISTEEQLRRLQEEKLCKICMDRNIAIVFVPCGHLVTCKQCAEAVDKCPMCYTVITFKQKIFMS

COC(=O)c1c(CC[C@@H](CO)NC(=O)N[C@@H](C)Cn2cc(C3(O)CCCCC3)nn2)oc(C(C)=O)c1C(=O)OC
z-score [1]: -1.26 | z-score [2]: -2.52 (inactive) | z-score [3]: -0.131 (inactive) | composite z-score [4]: -2.71 (inactive) | z-score [5]: 0.0793 (inactive) | z-score [6]: -0.314 (inactive) | z-score [7]: 0.104 (inactive) | z-score [8]: -0.305 (inactive) | z-score [9]: -0.8 | composite z-score [10]: -0.039

C=CCC(OC(C)=O)[C@@H]1[C@@H](N(Cc2ccc(-c3cccc(C(F)(F)F)c3)o2)C(=O)c2ccc(-c3ccccc3)cc2)c2cc(OCCCO)ccc2N1C(=O)c1ccc(-c2ccccc2)cc1 (stereo not given in full)
z-score [1]: -0.645 | z-score [2]: 1.03 (inactive) | z-score [3]: 0.0516 (inactive) | composite z-score [4]: 0.0524 (inactive) | z-score [5]: 0.268 (inactive) | z-score [6]: 0.609 (inactive) | z-score [7]: -0.386 (inactive) | z-score [8]: -0.487 (inactive) | z-score [9]: 0.0033 | composite z-score [10]: 0.0471

CCCN1C(=O)[C@]2(CCS(=O)(=O)c3ccccc3)N=C(c3ccc(OCCCO)cc3)O[C@@H]2c2ccccc21
z-score [1]: -0.264 | z-score [2]: -0.443 (inactive) | z-score [3]: -0.278 (inactive) | composite z-score [4]: 0.507 (inactive) | z-score [5]: 0.0279 (inactive) | z-score [6]: 0.492 (inactive) | z-score [7]: 1.82 (inactive) | z-score [8]: 0.544 (inactive) | z-score [9]: -0.967 | composite z-score [10]: -0.0773

CC(C)C[C@@H]1NC(=O)[C@H]2C[C@@H](C(=O)NCCCCCCN(C)C)[C@@H](c3ccc(O)cc3)N2C1=O
z-score [1]: -0.447 | z-score [2]: -0.476 (inactive) | z-score [3]: -0.671 (inactive) | composite z-score [4]: -0.687 (inactive) | z-score [5]: -0.214 (inactive) | z-score [6]: -0.217 (inactive) | z-score [7]: 0.0306 (inactive) | z-score [8]: 0.152 (inactive) | z-score [9]: -1.26 | composite z-score [10]: 0.125

CC(C)N1C(=O)[C@@]2(Cc3ccccc31)c1ccccc1C(=O)N(C1CCCCC1)[C@H]2c1ccc(CO)cc1
z-score [1]: 2.02 | z-score [2]: -0.536 (inactive) | z-score [3]: 0.843 (inactive) | composite z-score [4]: -18.9 (active) | z-score [5]: -0.255 (inactive) | z-score [6]: -0.719 (inactive) | z-score [7]: 0.589 (inactive) | z-score [8]: 0.443 (inactive) | z-score [9]: 0.917 | composite z-score [10]: -0.209

COC(=O)[C@@]1(Cc2ccc(F)cc2)[C@@H]2[C@@H](CC(=O)[C@H]2CC(=O)C(=O)N(C)C)CN1C(=O)c1ccccc1
z-score [1]: -2.11 | z-score [2]: 1.52 (inactive) | z-score [3]: -1.4 (inactive) | composite z-score [4]: -0.363 (inactive) | z-score [5]: 0.784 (inactive) | z-score [6]: 0.438 (inactive) | z-score [7]: -0.287 (inactive) | z-score [8]: -0.13 (inactive) | z-score [9]: -2.97 | composite z-score [10]: 0.0253

COCCCNC(=O)C1N=C(c2ccc(OCCCO)cc2)N(c2ccccc2)O1 (stereo not given)
z-score [1]: 0.522 | z-score [2]: -0.5 (inactive) | z-score [3]: -0.441 (inactive) | composite z-score [4]: 0.0216 (inactive) | z-score [5]: -1.45 (inactive) | z-score [6]: 0.254 (inactive) | z-score [7]: 0.516 (inactive) | z-score [8]: 1.03 (inactive) | z-score [9]: 0.694 | composite z-score [10]: 0.819

CC1CC/C=C\[C@H]2OC34C=CCN(C(C)(C)C)C(=O)[C@H]3N(CCCCCCO)C(=O)[C@@H]4C2C(=O)O1 (stereo not given in full)
z-score [1]: -0.0231 | z-score [2]: -0.51 (inactive) | z-score [3]: -1.72 (inactive) | composite z-score [4]: -1.07 (inactive) | z-score [5]: -0.401 (inactive) | z-score [6]: 0.0296 (inactive) | z-score [7]: 0.504 (inactive) | z-score [8]: 0.749 (inactive) | z-score [9]: -1.14 | composite z-score [10]: 0.191

C=CC[C@@]1(C(=O)NCc2ccccc2)N=C(c2ccc(OCCCO)cc2)O[C@@H]1c1ccccc1N=[N+]=[N-]
z-score [1]: -0.453 | z-score [2]: 0.669 (inactive) | z-score [3]: -2.2 (inactive) | composite z-score [4]: 1.92 (inactive) | z-score [5]: 1.16 (inactive) | z-score [6]: 2.07 (inactive) | z-score [7]: 0.335 (inactive) | z-score [8]: -0.899 (inactive) | z-score [9]: -0.829 | composite z-score [10]: 0.0736

CCOC(=O)C[C@H]1[C@H](OC(=O)c2ccc(C(=O)c3ccccc3)cc2)[C@@H](NC(=O)c2ccc(-c3ccccc3)cc2)c2cc(OCCCO)ccc2N1C(=O)c1ccccc1
z-score [1]: -0.587 | z-score [2]: -0.0317 (inactive) | z-score [3]: -0.27 (inactive) | composite z-score [4]: -0.972 (inactive) | z-score [5]: 0.0429 (inactive) | z-score [6]: -0.469 (inactive) | z-score [7]: -0.486 (inactive) | z-score [8]: -0.566 (inactive) | z-score [9]: -0.387 | composite z-score [10]: 0.0153

COc1ccc(CCN2C(=O)[C@@]3(Cc4ccccc42)c2ccccc2C(=O)N(Cc2ccccc2C(F)(F)F)[C@H]3c2ccc(CO)cc2)cc1
z-score [1]: -0.104 | z-score [2]: 0.512 (inactive) | z-score [3]: 0.35 (inactive) | composite z-score [4]: -21.6 (active) | z-score [5]: 0.31 (inactive) | z-score [6]: -0.443 (inactive) | z-score [7]: -0.0813 (inactive) | z-score [8]: -0.374 (inactive) | z-score [9]: -0.816 | composite z-score [10]: -0.0102
